# From the supplement of paper PMC8728848
# The entries come from a sample that favours the strongest signals as a whole.
# Legend:
# Assay in all cases: glycan array binding signal (z-score within array); higher = stronger binding
# Details in all cases: glycan notation: IUPAC condensed, linker removed
# [1] = biological target: Gal(b1-4)GlcNAc(b1-6)Gal(b1-4)GlcNAc
# Summary of the method: (§1)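 Glycan array binding is given as a within-array Z-score, which can be read as non-binding when negative. The arrays, 3228 of them, came from the Consortium for Functional Glycomics database and were retained only where the protein sequence was available. Z-scores were averaged across arrays of the same protein sequence at different concentrations or buffers and across linkers.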
# [2] = biological target: GalNAc(b1-4)GlcNAc(b1-3)GalNAc(b1-4)GlcNAc
# Summary of the method: as §1
# GalNAc(b1-6)GalNAc = biological target: GalNAc(b1-6)GalNAc
# Summary of the method: as §1
# GalNAc4S6S(b1-4)GlcNAc = biological target: GalNAc4S6S(b1-4)GlcNAc
# Summary of the method: as §1
# [3] = biological target: GlcA3S(b1-3)Gal(b1-4)GlcNAc(b1-2)Man
# Summary of the method: as §1
# [4] = biological target: GlcNAc(b1-2)[GlcNAc(b1-4)]Man(a1-3)[GlcNAc(b1-4)][GlcNAc(b1-2)Man(a1-6)]Man(b1-4)GlcNAc(b1-4)GlcNAc
# Summary of the method: as §1
# [5] = biological target: GlcNAc(b1-2)[GlcNAc(b1-6)]Man(a1-6)[GlcNAc(b1-2)Man(a1-3)]Man(b1-4)GlcNAc(b1-4)[Fuc(a1-6)]GlcNAc
# Summary of the method: as §1
# [6] = biological target: GlcNAc(b1-2)[GlcNAc(b1-6)]Man(a1-6)[GlcNAc(b1-4)][GlcNAc(b1-2)Man(a1-3)]Man(b1-4)GlcNAc(b1-4)GlcNAc
# Summary of the method: as §1
# [7] = biological target: GlcNAc(b1-3)Gal(b1-3)GalNAc
# Summary of the method: as §1
# [8] = biological target: GlcNAc(b1-3)Gal(b1-4)GlcNAc(b1-3)Gal(b1-4)GlcNAc(b1-2)Man(a1-3)[GlcNAc(b1-3)Gal(b1-4)GlcNAc(b1-3)Gal(b1-4)GlcNAc(b1-2)Man(a1-6)]Man(b1-4)GlcNAc(b1-4)GlcNAc
# Summary of the method: as §1
# [9] = biological target: GlcNAc(b1-3)Gal(b1-4)GlcNAc(b1-3)Gal(b1-4)GlcNAc(b1-3)Gal(b1-4)GlcNAc(b1-2)[GlcNAc(b1-3)Gal(b1-4)GlcNAc(b1-3)Gal(b1-4)GlcNAc(b1-3)Gal(b1-4)GlcNAc(b1-6)]Man(a1-6)[GlcNAc(b1-3)Gal(b1-4)GlcNAc(b1-3)Gal(b1-4)GlcNAc(b1-3)Gal(b1-4)GlcNAc(b1-2)Man(a1-3)]Man(b1-4)GlcNAc(b1-4)[Fuc(a1-6)]GlcNAc
# Summary of the method: as §1
# [10] = biological target: GlcNAc(b1-4)Gal(b1-4)GlcNAc
# Summary of the method: as §1
# Kdn(a2-3)Gal(b1-3)GalNAc = biological target: Kdn(a2-3)Gal(b1-3)GalNAc
# Summary of the method: as §1
# [11] = biological target: Kdn(a2-3)Gal(b1-4)[Fuc(a1-3)]GlcNAc
# Summary of the method: as §1
# [12] = biological target: Man(a1-2)Man(a1-2)Man(a1-3)Man
# Summary of the method: as §1
# MurNAc(b1-4)GlcNAc = biological target: MurNAc(b1-4)GlcNAc
# Summary of the method: as §1
# [13] = biological target: Neu5Ac(a2-3)Gal(b1-3)GlcNAc(b1-6)GalNAc
# Summary of the method: as §1
# [14] = biological target: Neu5Ac(a2-3)Gal(b1-3)]Neu5Ac(a2-3)Gal(b1-4)]GlcNAc
# Summary of the method: as §1
# [15] = biological target: Neu5Ac(a2-3)Gal(b1-4)GlcNAc
# Summary of the method: as §1
# [16] = biological target: Neu5Ac(a2-3)Gal(b1-4)GlcNAc(b1-2)Man(a1-3)[GlcNAc(b1-4)][Neu5Ac(a2-3)Gal(b1-4)GlcNAc(b1-2)Man(a1-6)]Man(b1-4)GlcNAc(b1-4)GlcNAc
# Summary of the method: as §1
# [17] = biological target: Neu5Ac(a2-3)Gal(b1-4)GlcNAc(b1-3)Gal
# Summary of the method: as §1
# [18] = biological target: Neu5Ac(a2-3)Gal(b1-4)GlcNAc(b1-3)Gal(b1-4)GlcNAc(b1-3)Gal(b1-4)GlcNAc(b1-2)Man(a1-3)[Neu5Ac(a2-3)Gal(b1-4)GlcNAc(b1-3)Gal(b1-4)GlcNAc(b1-3)Gal(b1-4)GlcNAc(b1-2)Man(a1-6)]GalNAc
# Summary of the method: as §1
# [19] = biological target: Neu5Ac(a2-3)Gal(b1-4)GlcNAc(b1-3)Gal(b1-4)GlcNAc(b1-3)[Neu5Ac(a2-3)Gal(b1-4)GlcNAc(b1-3)Gal(b1-4)GlcNAc(b1-6)]GalNAc
# Summary of the method: as §1
# [20] = biological target: Neu5Ac(a2-3)Gal(b1-4)[Fuc(a1-3)]GlcNAc(b1-2)Man
# Summary of the method: as §1
# [21] = biological target: Neu5Ac(a2-3)Gal(b1-4)[Fuc(a1-3)]GlcNAc(b1-3)Gal
# Summary of the method: as §1
# [22] = biological target: Neu5Ac(a2-3)Gal(b1-4)[Fuc(a1-3)]GlcNAc(b1-3)Gal(b1-4)[Fuc(a1-3)]GlcNAc(b1-3)Gal(b1-4)[Fuc(a1-3)]GlcNAc
# Summary of the method: as §1
# [23] = biological target: Neu5Ac(a2-3)Gal(b1-4)[Fuc(a1-3)]GlcNAc(b1-6)[Gal(b1-3)]GalNAc
# Summary of the method: as §1
# [24] = biological target: Neu5Ac(a2-3)[GalNAc(b1-4)]Gal(b1-4)GlcNAc
# Summary of the method: as §1
# Neu5Ac(a2-6)Gal(b1-4)Glc = biological target: Neu5Ac(a2-6)Gal(b1-4)Glc
# Summary of the method: as §1
# [25] = biological target: Neu5Ac(a2-8)Neu5Ac(a2-3)Gal(b1-4)Glc
# Summary of the method: as §1
# [26] = biological target: Neu5Ac(a2-8)Neu5Ac(a2-3)Gal(b1-4)GlcNAc
# Summary of the method: as §1
# [27] = biological target: Neu5Ac(a2-8)Neu5Ac(a2-8)Neu5Ac(a2-8)Neu5Ac(a2-3)[GalNAc(b1-4)]Gal(b1-4)Glc
# Summary of the method: as §1
binder,measurement,setting,value
Awp1 (Candida glabrata) (protein) MSLITIFAFLIKATLVLSLDILTPTTLTGDQTFNEDVSVVSSLTLNDGSQYLFNNLLQIAPSSASVTANALAAVSVFTFSLPPSSSLSNSGTLIISNSNTGPSTEQHIVITPNVMANTGTITLSLAHTNTDSSSTLIIDPVTFYNTGTINYESIGSETNDPSLTGNILSIGSSGRTLQNLGTINLNAANSYYLLGTITENSGSINVQKGFLYVNALDFIGNTINLSTTTALAFISPVSQVVRVRGVFFGNIIASVGSSGTFSYNTQTGILTVTTNGVYSYDIGCGYNPALMSGQQETLSFQGNPYDTFLVLVNQPIPSDLTCAAVSSSITPSSSVEPSSSVVPSSSVEPSSSVEPSSSVEPSSSVEPSSSVEPSSSVEPSSSVEPSSSVEPSSSVEPSSSVEPSSSVEPSSSVEPSSSVEPSSSVEPSSSVEPSSSVEPSSSVEPSSSVEPSSSVEPSSLIVPSSSVEPSSSVLPSSSVVPSSSVEPSTPPIPSSSVEPSSSVVPSSPAVPSSSVEPSTPPIPSSSVVSASVFDTSSTLPSSPSVPPSSVSPSTISTPSSSAAPSSFCPTCVSSGTPPAPSSSAIVPTSSAGGGNGGDNREPGAAGQPGAAGQPGAAGQPGAAGQPGAAGQPGAAGQPGAAGQPGAAGQPGAAGQPGAAGQPGAGFGVGSEQPTPGAGAGSGSADGNQSGTGSGTGNGQQGSGQAGSGQAGSGQEGSGQAGSGQAGSGQAGSGQAGSGQAGLDNTASGQSEGGQASAMDGDQSGRDGQSNSGSLLQPNAQQGTGSGTGSDIGADQASGESPGQIGDAQPGSGTDQSSGRHSLAAEARTSQSHSLAADARTRSTTRQTSVIAPDTAPGTASGTAPGTAPGTAVVTTFHGCGTVNHKGMINILLALALLVLL,glycan array binding signal (z-score),[1],-0.366
same,glycan array binding signal (z-score),[2],1.95
same,glycan array binding signal (z-score),GalNAc(b1-6)GalNAc,2.29
same,glycan array binding signal (z-score),GalNAc4S6S(b1-4)GlcNAc,1.51
same,glycan array binding signal (z-score),[3],0.488
same,glycan array binding signal (z-score),[4],0.047
same,glycan array binding signal (z-score),[5],-0.571
same,glycan array binding signal (z-score),[6],-1
same,glycan array binding signal (z-score),[7],2.02
same,glycan array binding signal (z-score),[8],-0.505
same,glycan array binding signal (z-score),[9],2.24
same,glycan array binding signal (z-score),[10],1.07
same,glycan array binding signal (z-score),Kdn(a2-3)Gal(b1-3)GalNAc,-1.24
same,glycan array binding signal (z-score),[11],-0.924
same,glycan array binding signal (z-score),[12],-0.346
same,glycan array binding signal (z-score),MurNAc(b1-4)GlcNAc,-1.87
same,glycan array binding signal (z-score),[13],0.214
same,glycan array binding signal (z-score),[14],0.442
same,glycan array binding signal (z-score),[15],0.13
same,glycan array binding signal (z-score),[16],0.483
same,glycan array binding signal (z-score),[17],0.691
same,glycan array binding signal (z-score),[18],1.61
same,glycan array binding signal (z-score),[19],-0.297
same,glycan array binding signal (z-score),[20],-0.217
same,glycan array binding signal (z-score),[21],0.412
same,glycan array binding signal (z-score),[22],-0.603
same,glycan array binding signal (z-score),[23],-0.493
same,glycan array binding signal (z-score),[24],-0.217
same,glycan array binding signal (z-score),Neu5Ac(a2-6)Gal(b1-4)Glc,-1.39
same,glycan array binding signal (z-score),[25],0.225
same,glycan array binding signal (z-score),[26],-0.772
same,glycan array binding signal (z-score),[27],-1.71
